Reference: PubChem BioAssay (EPA / NIEHS)
The source holds several records for some structures; these can differ, active in one and inactive in another. The source made the active and inactive calls. The calls were made as follows: active = hit-call score of the fitted dose curve at least 0.9, where 1 is the maximum; inactive = score below 0.9.

Experiment: ATG_TGFb_CIS: Attagene CIS-FACTORIAL HepG2 Assay for human Transforming Growth Factor (TGF) (AID 2282967)
Settings: HepG2 Attagene CIS TGFb reporter, mRNA transcription; actives raise or lower the signal
Procedure, shortened: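 Cells were dosed for 24 hours, after which total RNA was reverse-transcribed and reporter sequences amplified, labeled and sized by capillary electrophoresis. Activity was fitted in both directions against DMSO.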

Row | SMILES | AC50 | outcome
1 | Nc1c(Cl)cc([N+](=O)[O-])cc1Cl | 70.8 µM (active) | –
2 | CCCSP(=O)(OCC)SCCC | – | inactive
3 | O=[N+]([O-])c1cc(C(F)(F)F)c(Cl)c([N+](=O)[O-])c1Nc1ncc(C(F)(F)F)cc1Cl | 2.2 µM (active) | inactive
4 | CCC(CC)Nc1c([N+](=O)[O-])cc(C)c(C)c1[N+](=O)[O-] | – | inactive
5 | CNc1cnn(-c2cccc(C(F)(F)F)c2)c(=O)c1Cl | – | inactive
6 | CNC(=O)Oc1cccc2c1OC(C)(C)O2 | – | inactive
7 | CCOP(=S)(OCC)OC(Cl)C(Cl)(Cl)Cl (centres undefined) | – | inactive
8 | CCC(=O)Nc1ccc(Cl)c(Cl)c1 | – | inactive
9 | CSc1nc(NC(C)C)nc(NC(C)C)n1 | – | inactive
10 | CCOP(=O)(NC(C)C)Oc1ccc(SC)c(C)c1 (centres undefined) | – | inactive
11 | CCCOc1nn(C(=O)NS(=O)(=O)c2ccccc2C(=O)OC)c(=O)n1C | – | inactive
12 | CCCCSP(=O)(SCCCC)SCCCC | – | inactive
13 | N#CSCSC#N | – | inactive
14 | C#CCC1=C(C)C(OC(=O)C2C(C=C(C)C)C2(C)C)CC1=O (centres undefined) | – | inactive
15 | COP(=O)(OC)C(O)C(Cl)(Cl)Cl (centres undefined) | – | inactive
16 | CC1(C(=O)Nc2ccc(O)c(Cl)c2Cl)CCCCC1 | – | inactive
17 | CNC(=O)ON=C(SC)C(=O)N(C)C | – | inactive
18 | CCCCOC(=O)[C@@H](C)Oc1ccc(Oc2ccc(C#N)cc2F)cc1 | – | inactive
